From PubChem BioAssay (Tox21)
Inconclusive results are not listed. Activity calls are given as the source filed them. Calls follow the shape of the dose curve; as a rule, active = well fitted activation curve with a large enough effect in the repeat runs; inconclusive = weak or mixed curves; inactive = no such curve, though single readings can be large or run the other way.

These compounds were tested against Nuclear receptor subfamily 1 group I member 3 (Homo sapiens) (UniProt Q14994) (assay: qHTS assay to identify small molecule agonists of the constitutive androstane receptor (CAR) signaling pathway (AID 1224839; also: nearly all actives have a fitted effect of over 15% in size;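 as to activation: HepG2 cells stably carrying human CAR and a CYP2B6 luciferase reporter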)). Details: HepG2 hCAR CYP2B6-luciferase, agonist mode, 24 h; series mostly up to 92.4 µM; activation: at the top concentration.
Excerpt: National Center for Advancing Translational Sciences [NCATS] NIH Chemical Genomics Center [NCGC] U.S. Environmental Protection Agency [EPA] National Institutes of Environmental Health Sciences [NIEHS] National Toxicology Program [NTP] Assay overview: The constitutive androstane receptor (CAR) is a nuclear receptor which regulates multiple drug metabolizing enzymes (DMEs) and transporters. Activating CAR will generally increase the transcription and subsequent translation of CYP2B6 and CYP3A4. These two DMEs represent about 50% of the drug metabolizing potential in the body. […] Recently, there have also been studies performed indicating CARs role in energy metabolism and cancer therapy. Therefore, inducing CARs activity could have a potential effect on diabetes and cancer. Identifying environmental toxins and compounds which modulate CAR, through the use of the Tox21 10K compound collection, will be an important step in determining the toxicity and potential therapeutic effects these factors will have on the human body.
Assay Protocol Summary: A double-stable (hCAR and CYP2B6-2.2kb) transfected cell line, derived from human hepatoma (HepG2) cells, was utilized for the duration of the quantitative high-throughput screens. The HepG2-CYP2B6-hCAR cells suspended in DMEM culture medium supplemented with 10% FBS, 5 ug/mL blasticidin, 0.5 mg/mL geneticin, 100 U/mL penicillin and 100 ug/mL streptomycin were dispensed at 2500 cells/4 uL/well in 1536-well white solid bottom plates using a Multidrop Combi. After the assay plates were incubated at 37 C/5% CO2 for 4 hrs, 23 nL of compounds at 15 concentrations (from 5-48 columns) or positive control (from 1 to 4 columns) were transferred to the assay plates using a Pintool station. One uL of PK11195, was added using a Flying Reagent Dispenser to generate a final concentration of 0.75 uM PK11195 inside each well. After a 24 hr incubation period at 37 C/5% CO2, four uL of ONE-Glo reagent was added into the assay plates using a Flying Reagent Dispenser. After a 30 min incubation period at room temperature, the luminescence intensity in the assay plates was measured using a ViewLux plate reader.
% is scaled to controls: 0 for no effect and ±100 for the full control effect; potency is read from the fitted curve at half-maximal effect.

Sequence of Nuclear receptor subfamily 1 group I member 3 (Homo sapiens) (Q14994 whole entry, looked up): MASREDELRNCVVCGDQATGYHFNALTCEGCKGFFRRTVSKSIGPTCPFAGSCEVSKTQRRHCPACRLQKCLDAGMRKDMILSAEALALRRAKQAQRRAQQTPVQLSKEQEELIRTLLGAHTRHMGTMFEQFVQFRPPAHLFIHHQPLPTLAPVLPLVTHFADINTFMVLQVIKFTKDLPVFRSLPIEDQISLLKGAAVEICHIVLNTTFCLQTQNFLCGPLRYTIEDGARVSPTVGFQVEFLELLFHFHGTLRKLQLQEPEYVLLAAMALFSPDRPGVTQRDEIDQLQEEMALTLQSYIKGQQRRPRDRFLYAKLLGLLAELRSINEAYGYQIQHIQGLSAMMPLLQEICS

Compound | activation | Potency
Nc1ccc(S(=O)(=O)Nc2ccc(Cl)nn2)cc1 | -2.73% [at 42.5 µM] (inactive) | 
CC(C)CCCC(C)(C)O | -4.69% (inactive) | 
CC(C)NCC(O)COc1ccc(COCCOC(C)C)cc1 (stereo not given) | 0.286% [at 42.5 µM] (inactive) | 
Cc1cc2cc3c(C)cc(=O)oc3c(C)c2o1 |  | 11.9 µM (active)
O=C1O[C@@H]2[C@@H](O)[C@H](O)O[C@@H]2[C@H]1O | -2.71% (inactive) | 
CC(=O)N[C@@H](CCC(=O)O)C(=O)O | -0.732% [at 42.5 µM] (inactive) | 
CC(C(=O)O)c1ccc2c(c1)CC(=O)c1ccccc1S2 (stereo not given) | -0.156% [at 42.5 µM] (inactive) | 
C=C(C)C(=O)OCCOP(=O)(O)OCCOC(=O)C(=C)C | 1.58% (inactive) | 
C[C@@H]1O[C@@H](O[C@@H]2[C@@H](O)[C@H](OCCc3ccc(O)c(O)c3)O[C@H](CO[C@@H]3O[C@H](CO)[C@@H](O)[C@H](O)[C@H]3O)[C@H]2OC(=O)/C=C/c2ccc(O)c(O)c2)[C@H](O)[C@H](O)[C@H]1O | -4.74% (inactive) | 
CCCCC(CC)COCCO (stereo not given) | -0.0437% (inactive) | 
O=C(CS(=O)Cc1ccco1)NC/C=C\COc1cc(CN2CCCCC2)ccn1 (stereo not given) | 0.9% [at 42.5 µM] (inactive) | 
CCN1CCc2nc(N)oc2CC1 | -1.88% [at 42.5 µM] (inactive) | 
CC(C)=O | -3.97% (inactive) | 
CC/C=C\CC1=C(C)CCC1=O | 4.53% (inactive) | 
Brc1ccc(-c2ccccc2)cc1 | 8.71% (inactive) | 
COP(=O)(OC)OC(c1ccc(Cl)cc1)P(=O)(OC)OC (stereo not given) | -4.49% [at 42.5 µM] (inactive) | 
O=C(CCN1CCN(CCO)CC1)N1c2ccccc2Sc2ccc(C(F)(F)F)cc21 | -3.66% [at 42.5 µM] (inactive) | 
CC(CO)c1ccccc1 (stereo not given) | 2.06% (inactive) | 
CCCOC(OCCC)OCCC | -5.02% (inactive) | 
Cc1ccc2ccc(Cl)cc2n1 | 0.305% [at 42.5 µM] (inactive) | 

Compound | activation | Potency
Cc1c(I)c(=O)n(-c2ccccc2)n1C | -1.27% [at 42.5 µM] (inactive) | 
CCCCCCOC(=O)CC | -1.66% (inactive) | 
Cc1ccc(S(=O)(=O)O)c(C)c1 | -1.63% (inactive) | 
O=S(=O)(O)c1cc(O)c2ccc(Nc3ccccc3)cc2c1 | 3.26% (inactive) | 
O=C1c2ccccc2C(=O)C1c1ccccc1 | 1.84% [at 42.5 µM] (inactive) | 
c1ccc2nccnc2c1 | 5.34% (inactive) | 
CC(=O)/C=C/C1C(C)=CCC(C)C1(C)C (stereo not given) | 1.01% (inactive) | 
COCCOCCOCCOCCO | -0.862% (inactive) | 
ClCCCl | 0.162% (inactive) | 
COc1cc(NS(=O)(=O)c2ccc(N)cc2)nc(OC)n1 | 1.71% [at 42.5 µM] (inactive) | 
CC(=O)NCCCCCC(=O)O | -1.44% [at 42.5 µM] (inactive) | 
FC(F)(F)c1ccccc1-n1ccnc1 | 0.275% [at 42.5 µM] (inactive) | 
Cc1cc(Cl)c(C)cc1Cl | 0.249% (inactive) | 
CC(C)(C)NC(N)=O | -2.41% (inactive) | 
CCCC/C=C\CCCCCCCCCC=O | 0.0056% (inactive) | 
COCCc1ccc(OCC2CO2)cc1 (stereo not given) | 5.89% [at 42.5 µM] (inactive) | 
CNS(=O)(=O)CCc1ccc2[nH]cc(C3CCN(C)CC3)c2c1 | -2.26% [at 42.5 µM] (inactive) | 
O=C(/N=N/C(=O)OCc1ccccc1)OCc1ccccc1 |  | 54.5 µM (active)
CN1CCN(CC(=O)N2c3ccccc3C(=O)Nc3cccnc32)CC1 | -1% [at 8.39 µM] (inactive) | 
N#Cc1ccc(C(=O)O)cc1 | 6.59% (inactive) | 
